# Compounds without any hit were thinned out: in the full panel of roughly 83,000, 20% have a hit.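 A percent growth of 40 corresponds to 60% growth inhibition; 0 means no net growth; -100 means all cells died. Active threshold: below 10.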 Activity calls are given as the source filed them.
# Test system: SK-OV-3 ovarian
# Assay: NCI-60 one-dose screen, 48 h (100 = growth as untreated, 0 = no growth, -100 = all killed)
# Settings: 10 µM unless noted
row,Structure (SMILES),growth
1,CCOC(=O)CCC(NC(=O)C(Cc1ccc(N(CCCl)CCCl)cc1)NC=O)C(=O)OCC (centres undefined),135% (inactive)
2,CCCC(C)C1(CC)C(=O)NC(=O)N(C)C1=O (centres undefined),89.3% (inactive)
3,C=CCCCCCCCCC(=O)[O-].C=CCCCCCCCCC(=O)[O-].[Zn+2],112% (inactive)
4,COc1ccc(C(O)(C(=O)O)c2ccc(OC)cc2)cc1,99.1% (inactive)
5,Nc1c(F)cc(-c2nc3cc(F)ccc3[se]2)cc1F,61.4% (inactive)
6,CC(=O)O[C@@H]1CC[C@]2(C)[C@H]3CC[C@]4(C)C(=O)CC[C@H]4[C@@H]3C[C@@H]3SC(N)=N[C@@]32C1,79.1% (inactive)
7,N#CC1(C#N)C(c2ccc(N(CCCl)CCCl)cc2)OC23CCCCC2C1(C#N)C(=N)O3 (centres undefined),96.8% (inactive)
8,CCCCNC(c1ccc(Cl)cc1)C(O)c1ccc(Cl)cc1 (centres undefined),79.6% (inactive)
9,CCOC(=O)[C@@H](C)C[C@H](Cc1ccccc1)NC(=O)c1csc([C@@H](C[C@H](C(C)C)N(C)C(=O)[C@H](CC)NC(=O)[C@H]2CCCCN2C)OC(C)=O)n1,20.9% (inactive)
10,C[Se]C(=O)c1ccccc1OC(C)=O,118% (inactive)
11,ClC1=C(Cl)C(Cl)(C2(Cl)C(Cl)=C(Cl)C(Cl)=C2Cl)C(Cl)=C1Cl,87.1% (inactive)
12,CN[C@@]1(c2ccccc2Cl)CCCC[C@@H]1NCC1CCCO1 (some centres undefined),111% (inactive)
13,COc1cc2c(cc1OCc1ccccc1)C(CC(C)C)=[N+](C)CC2,93.1% (inactive)
14,N#CC1(c2ccccc2)CCN(Cc2ccccc2)CC1,107% (inactive)

# Reference: PubChem BioAssay (NCI)
